# aSyn rescue – rescues yeast growth from alpha-synuclein toxicity; Potency, µM (highest dose often 46.1 µM), usual class: activators; Yeast expressing alpha-synuclein, growth rescue, BacTiter-Glo, 24 h; 370,000 compounds, 0.14% hits; AID 652106; also: nearly all actives have a fitted effect of over 65% in size
#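 Rescue of yeast growth: cells expressing toxic alpha-synuclein, induced in galactose at OD600 0.02, incubated with compound 24 h at 30 C. ATP luminescence quantified growth; inhibitors of toxicity appear as activators.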
# FUS yeast rescue – FUS proteinopathy suppression in yeast. S. cerevisiae FUS-expressing, growth rescue, OD600, 24 h. Potency, µM (titrated, usually from 76.6 µM), hits mostly activators. 390,000 compounds, 0.24% hits. AID 1347120; also: nearly all actives have a fitted effect of over 55% in size
#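 Yeast FUS proteinopathy model; galactose-induced FUS (2%), starting OD 0.005. Cpds in dilution series, 24hr, 30C, 99% humidity. Abs 600 nm growth. Pos ctrl CP55940 (top 92uM final); neg ctrl DMSO.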
# TDP43 rescue – inhibitors of TDP-43 toxicity in yeast; TDP-43 expressing yeast growth rescue, BacTiter-Glo, 24 h; 410,000 compounds, 1.8% hits; Potency, µM (series often up to 46.1 µM), most hits filed as activators; also: nearly all actives have a fitted effect of over 50% in size
#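 Growth rescue of TDP-43-toxic yeast measured as ATP luminescence (BacTiter-Glo). Cells grown to mid-log in raffinose, induced in galactose at OD600=0.02, exposed to compound 24 hr at 30 deg C.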
# Abeta yeast res – compounds reversing amyloid beta toxicity in yeast. Potency, µM (top dose mostly 46.1 µM), usual class: activators. yeast expressing A-beta42, growth rescue, OD600, 48 h; response scale: 0% DMSO, 100% iron-clioquinol control. 410,000 compounds, 0.063% hits; also: nearly all actives have a fitted effect of over 55% in size
#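 Yeast growth medium received pinned compounds, then yeast cells expressing toxic A-beta were added; plates incubated at 30 C for 48 hr. Growth read as absorbance at 600 nm, normalized to DMSO and equimolar FeCl3 plus clioquinol controls.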
# Numbers stand for hits; – = inactive; ? = inconclusive; · = no result given; ! = not confirmed by another sample; [ ] = another dose, or the depositor's remark. Shown are actives, neighbours in structure and some others; about 2.1% of the full set was active somewhere. Calls follow the shape of the dose curve; as a rule, active = well fitted curve in the direction sought with a large enough effect; inconclusive = small, poorly fitted or top-dose-only effect, or another doubt; inactive = no such curve, though single readings can be large; an effect the other way counts as inactive or inconclusive.
SMILES,aSyn rescue,FUS yeast rescue,TDP43 rescue,Abeta yeast res
COc1ccc(N(C(=O)c2ccncc2)S(=O)(=O)c2ccc(Cl)cc2)cc1,10µM,–,0.89µM,–
Cc1nc(S(=O)(=O)c2cccc(Cl)c2)nc2c1CCC2,?,·,14µM,–
O=C(N/N=C/c1cccc(O)c1)NC1CCCCC1,–,–,–[9.22 µM],–
Cc1cccc(N/C=C/c2onc(C)c2[N+](=O)[O-])c1,–,–,–,–
CC(C)c1ccc(NC(=O)C2Cc3c(-c4ccc5c(c4)OCO5)ccnc3O2)cc1 (centres undefined),–,?,35µM,–
CCCCn1c(N)c(N(CC)C(=O)CCNC(=O)NC23CC4CC(CC(C4)C2)C3)c(=O)[nH]c1=O,–,–,–,–
Cc1ccc(C)n1-c1nnc(N2CCCC(C(=O)Nc3ccc(C(C)C)cc3)C2)s1 (centres undefined),·,–,–,–
Cc1c(C(=O)NCCCN2CCCCC2)oc2ccc3c(c12)C(O)CC1(CCCCC1)O3 (centres undefined),–,–,–,–
COc1ccc(/C=N/NC(=O)c2ccn[nH]2)cc1COc1ccc([N+](=O)[O-])c(C)c1,–,–,25µM,–
Cc1nnc(SCc2c(Cl)cccc2Cl)s1,–,–,16µM,–
Brc1ccc(Cn2nnc(-c3ccc(N4CCOCC4)cc3)n2)cc1,·,–,·,·
Cc1cccc2sc(N(Cc3cccnc3)C(=O)C3CCCCC3)nc12,·,–,3.5µM,–
CN1OC[C@@H]2CN(Cc3cc(Cl)cc(Cl)c3)[C@H](c3cccc(Br)c3)C[C@@H]21,–,–,35µM,–
COc1ccc(NC(=O)c2cccc(Oc3ccccc3)c2)cn1,–,–,11.2µM,–
Cc1ccc(-c2nc3ccccn3c2Nc2ccccc2)o1,–,–,–,–
Cc1ccc(Cc2c(C3CCCCC3)nc3cc(C)c(Br)c(C)n23)cc1,–,–,–,–
CC(=O)c1sc(Nc2cccc(C)c2)nc1C,–,–,7.1µM,–
O=C(CC1N=C2c3ccccc3N=C(SCc3ccc(Cl)cc3)N2C1=O)NCCc1ccccc1 (centres undefined),·,?,–,–
COc1cccc(CC2CC(=O)N(CCc3ccc4c(c3)OCO4)C2=O)c1 (centres undefined),–,–,20µM,–
O=C(Nc1ccc(OC(F)F)cc1)c1nc(S(=O)(=O)Cc2ccccc2F)ncc1Cl,–,·,·,·
CCOC(=O)[C@]12CCCC=C1N(CCCOC)C(=O)[C@@H]2CC(=O)NCc1cccs1,·,–,·,·
C#CCOC(=O)c1cc(Cl)c(=O)n(Cc2ccc(Cl)cc2Cl)c1,–,–,20µM,–
Cc1ccc(Cl)cc1N1CCN(C(=O)c2noc3c2CCCC3)CC1,·,–,22.4µM,–
O=C(NN=C(Cc1ccccc1)Cc1ccccc1)c1ccccc1O,–,–,–,–
COc1cccc(NC(=O)Nc2ccccc2SC)c1,–,–,20µM,–
SMILES,aSyn rescue,FUS yeast rescue,TDP43 rescue,Abeta yeast res
Clc1ccc(-n2ncc3c(NCC4CCCO4)ncnc32)cc1 (centres undefined),–,–,11.2µM,–
O=C(N/N=C/c1cc(Cl)ccc1O)c1ccccc1Br,14µM,–,13µM,?
CCOc1ccc(/C=C/C2=Cc3c(sc(NC(=O)CSc4n[nH]c(N)n4)c3C#N)C(C)(C)C2)cc1,–,8.91µM,–,–
Cc1ccc(S(=O)(=O)NC(=O)Nc2ccc(C)cn2)cc1,–,–,–,–
O=C(N/N=C/c1cc(Br)cc(Cl)c1O)c1ccc2c(c1)OCO2,5.6µM,–,6.3µM,–
Clc1ncnc2c1oc1ccccc12,–,–,–,–
COc1ccc(Cc2nn3c(-c4cc(OC)c(OC)c(OC)c4)nnc3s2)cc1,–,?,22µM,–
Cc1ccc(/C=N/Nc2nc(C(C)(C)C)cs2)o1,–,–,–,–
O=C1c2cccnc2C(=O)N1Cc1ccccc1,–,–,–,–
COc1ccc(C(=O)/C=C2/C(=O)Nc3ccccc32)cc1,–,–,2.8µM,–
CCCCCn1c(=O)[nH]c2cc(C(=O)Nc3ccc(F)c(F)c3)ccc2c1=O,·,–,–,–
CCCn1c2ccccc2c2cc(C(=O)O)ccc21,–,–,6.3µM,–
O=C(CCNS(=O)(=O)c1ccccc1)OCc1ccc([N+](=O)[O-])cc1,–,–,–,–
O=C(c1noc2c1CCCCC2)N1CCN(c2ccc(Cl)cc2)CC1,·,–,–,–
Cc1ccc(CS(=O)(=O)c2ncc(Cl)c(C(=O)Nc3nnc(C(C)C)s3)n2)cc1,–,–,14µM,–
O=C(CSC1=NCCS1)Nc1ccc(S(=O)(=O)NC2CCCCC2)cc1,–,40µM,–,–
COc1ccccc1NC(=O)c1ccc(-c2ccc(Br)cc2)o1,–,–,–,–
CSc1ccccc1NC(=S)NCc1ccc(Cl)cc1,–,–,?,16µM
O=C(c1ccc(F)cc1)C(CN1CCOCC1)c1ccccc1 (centres undefined),–,·,18µM,–
CC(C)(C)n1nnnc1C(c1ccccc1)N1CCN(c2ccc(C(F)(F)F)cn2)CC1 (centres undefined),–,–,35µM,–
C[C@H](CO)N1C[C@H](C)[C@@H](CN(C)S(=O)(=O)c2cccc(F)c2)Oc2ncc(Br)cc2C1=O,–,–,–,–
COc1cc(/C=C/C(=O)c2ccc3c(c2)OCCO3)cc(OC)c1OC,–,–,?,–
Cc1cc2n(n1)C(c1c[nH]c3ccccc13)Nc1ccccc1-2 (centres undefined),–,·,7.9µM,–
CC1CCc2onc(C(=O)N3CCN(c4ccccc4)CC3)c2C1 (centres undefined),·,–,?,–
CC(=O)c1cccc(-c2ccnc3c2CC(C(=O)Nc2ccc4c(c2)OCO4)O3)c1 (centres undefined),–,?,25µM,–
SMILES,aSyn rescue,FUS yeast rescue,TDP43 rescue,Abeta yeast res
O=C(N/N=C\c1cccc([N+](=O)[O-])c1O)C1COc2ccccc2O1 (centres undefined),6.31µM,–,11.2µM,–
COc1ccccc1N1CCN(C(=O)COc2ccccc2C#N)CC1,·,–,?,–
O=C(CNC1=NCCS1)c1c[nH]c2ccccc12,–,·,·,·
CN(C)c1ccc(/C=C2\CCc3cc(N)ccc32)cc1,–,·,·,·
CCOc1ccccc1CNC(=O)c1ccc(Sc2ccc(Cl)cc2)c(NC(C)=O)c1,–,·,13µM,–
CCOc1ccc(NC(=O)c2ccc(-c3nc(COc4ccccc4)c(C)o3)cc2)cc1,·,–,–,–
Cc1nc2ccc(NC(=O)Cc3ccc4c(c3)OCCO4)cc2s1,–,·,3.5µM,–
Cc1ccc(Nc2ncc(C(=O)NCCCN3CCN(C)CC3)c3ccccc23)cc1Cl,–,–,·,–
CC1(c2nc3ccccc3[nH]2)CCC2=Nc3ccccc3CN21 (centres undefined),–,–,–,–
Nc1ccc(N2CCN(c3ncc(C(F)(F)F)cc3Cl)CC2)c(C(F)(F)F)c1,–,–,20µM,–
S=C(Nc1ccccc1)Nc1ccccc1-n1cccc1,–,–,?,12.6µM
COc1ccc(C(=O)/C=C2/C(=O)Nc3ccccc32)c(OC)c1,–,–,11µM,–

# Screening data from PubChem BioAssay.
